Holding throughout (test): Spec-seq (EMSA and sequencing of bound and unbound bands); 100 nM BATFx-JUNB, 1 uM dsDNA library, 50 mM K acetate, 20 mM Tris-acetate, 10 mM Mg acetate, 100 ug/ml BSA, pH 7.9, 10% glycerol, 30 min on ice; native 9% PAGE at 4 C; low values mean tight binding
Details in all cases: protein: recombinant;recombinant; tags: N-terminal mCherry-TEV, cleaved off;C-terminal 6His; copies: 1;1; dsDNA, one strand shown
Background: A gel shift assay detects complexes by their altered migration in electrophoresis.

One experiment addresses T1, BATF;JUNB (human;human, UniProt Q16520;P17275 1-125;148-347, |).
T1 sequence 1: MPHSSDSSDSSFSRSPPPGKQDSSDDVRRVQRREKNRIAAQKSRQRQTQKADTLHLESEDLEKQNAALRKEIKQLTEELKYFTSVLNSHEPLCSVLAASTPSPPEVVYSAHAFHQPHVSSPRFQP
T1 sequence 2: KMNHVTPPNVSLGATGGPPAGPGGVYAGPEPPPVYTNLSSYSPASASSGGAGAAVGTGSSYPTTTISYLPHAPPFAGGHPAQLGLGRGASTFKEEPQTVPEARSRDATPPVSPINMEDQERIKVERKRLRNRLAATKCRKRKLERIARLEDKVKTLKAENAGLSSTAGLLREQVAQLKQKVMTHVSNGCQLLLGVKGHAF
In a few lines: (§1)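 The protein, at 100 nM, was incubated with 1 μM double-stranded degenerate DNA library for 30 min on ice in NEB Cutsmart buffer with 10% glycerol, then resolved by native 9% PAGE at 4 °C. Excised bound and unbound bands were PCR-barcoded and Illumina-sequenced, and each sequence's relative binding energy in kT is −ln of its bound/unbound read-count ratio.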

The next experiment addresses T2, BATF2 (bZIP);JUNB (human;human, UniProt Q8N1L9;P17275 1-142;148-347, |).
T2 sequence 1: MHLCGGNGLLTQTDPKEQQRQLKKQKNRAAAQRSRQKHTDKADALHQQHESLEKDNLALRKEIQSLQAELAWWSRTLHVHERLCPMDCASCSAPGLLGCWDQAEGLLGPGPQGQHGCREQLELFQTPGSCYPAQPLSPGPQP
T2 sequence 2: T1 sequence 2
Put shortly:
as §1

The next experiment has as its target T3, BATF3;JUNB (human;human, UniProt Q9NR55;P17275 1-127;148-347, |).
T3 sequence 1: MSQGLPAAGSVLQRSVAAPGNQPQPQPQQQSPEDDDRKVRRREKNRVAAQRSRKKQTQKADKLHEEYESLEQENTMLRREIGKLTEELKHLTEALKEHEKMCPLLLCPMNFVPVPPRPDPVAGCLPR
T3 sequence 2: T1 sequence 2
In a few lines: as §1

Regarding “GATAGTCTCATTTTCACCCCGTGAAATTACGTCATTGTTCCATTACAGTATCTGT”, the binding signal with BATF;JUNB is -0.943 kT; with BATF2 (bZIP);JUNB it was -1.14 kT; in the experiment with BATF3;JUNB, -1.82 kT.

Take “GATAGTCTCATTTTCACCCCGTGAAATTAGTCATTTGTTCCATTACAGTATCTGT”: the values for the binding signal in the experiment with BATF;JUNB, in the experiment with BATF2 (bZIP);JUNB and in the experiment with BATF3;JUNB were -0.885 kT, -0.599 kT and -1.19 kT, respectively.

“GATAGTCTCATTTTCACCCCGTGAAATGACGCACTTGTTCCATTACAGTATCTGT”: the binding signal with BATF;JUNB is -0.31 kT; with BATF2 (bZIP);JUNB, 0.227 kT; in the experiment with BATF3;JUNB, -0.203 kT.

For the sequence “GATAGTCTCATTTTCACCCCGTGAAAATGTGTCATTGTTCCATTACAGTATCTGT”, the binding signal with BATF;JUNB was -0.713 kT; in the experiment with BATF2 (bZIP);JUNB it was -0.258 kT; with BATF3;JUNB, -0.757 kT.

Take “GATAGTCTCATTTTCACCCCGTGAAATGACCCAGTTGTTCCATTACAGTATCTGT”: the binding signal came out at 0.583 kT with BATF;JUNB, 1.09 kT with BATF2 (bZIP);JUNB and 1.02 kT in the experiment with BATF3;JUNB.

Take “GATAGTCTCATTTTCACCCCGTGAAATGACGACATTGTTCCATTACAGTATCTGT”: the binding signal in the experiment with BATF;JUNB is -0.298 kT; with BATF2 (bZIP);JUNB, 0.288 kT; in the experiment with BATF3;JUNB, -0.606 kT.

For the sequence “GATAGTCTCATTTTCACCCCGTGAAATGGCGTCATTGTTCCATTACAGTATCTGT”, the binding signal with BATF;JUNB was -0.631 kT; with BATF2 (bZIP);JUNB it was -0.0754 kT; with BATF3;JUNB it was -1.11 kT.

Take “GATAGTCTCATTTTCACCCCGTGAAATGAGTTATTTGTTCCATTACAGTATCTGT”: the binding signal was 0.153 kT with BATF;JUNB, 0.843 kT in the experiment with BATF2 (bZIP);JUNB and 0.54 kT in the experiment with BATF3;JUNB.

As for “GATAGTCTCATTTTCACCCCGTGAAATGACTTAGTTGTTCCATTACAGTATCTGT”, the binding signal with BATF;JUNB was 0.0125 kT; in the experiment with BATF2 (bZIP);JUNB, 0.47 kT; with BATF3;JUNB, 0.28 kT.

Take “GATAGTCTCATTTTCACCCCGTGAAATTGGGTCATTGTTCCATTACAGTATCTGT”: the binding signal is 0.183 kT with BATF;JUNB, 0.516 kT with BATF2 (bZIP);JUNB and -0.0123 kT in the experiment with BATF3;JUNB.

Turning to “GATAGTCTCATTTTCACCCCGTGAAATGACTCTTTTGTTCCATTACAGTATCTGT”, the binding signal with BATF;JUNB is 0.109 kT; with BATF2 (bZIP);JUNB, 0.673 kT; with BATF3;JUNB, 0.524 kT.

Regarding “GATAGTCTCATTTTCACCCCGTGAAACTGAGTCATTGTTCCATTACAGTATCTGT”, the binding signal in the experiment with BATF;JUNB is -1.39 kT; with BATF2 (bZIP);JUNB, -0.852 kT; in the experiment with BATF3;JUNB it was -1.63 kT.

Regarding “GATAGTCTCATTTTCACCCCGTGAAATGAGACATTTGTTCCATTACAGTATCTGT”, the binding signal in the experiment with BATF;JUNB was found to be 0.216 kT; with BATF2 (bZIP);JUNB, 1.21 kT; in the experiment with BATF3;JUNB, 0.604 kT.

As for “GATAGTCTCATTTTCACCCCGTGAAATGACTCTATTGTTCCATTACAGTATCTGT”, the binding signal with BATF;JUNB was -0.0428 kT; with BATF2 (bZIP);JUNB it was 0.602 kT; in the experiment with BATF3;JUNB it was 0.236 kT.

Turning to “GATAGTCTCATTTTCACCCCGTGAAATGACTTATTTGTTCCATTACAGTATCTGT”, the binding signal in the experiment with BATF;JUNB is -0.08 kT; in the experiment with BATF2 (bZIP);JUNB, 0.489 kT; in the experiment with BATF3;JUNB, 0.185 kT.

Take “GATAGTCTCATTTTCACCCCGTGAAATGACTCGCTTGTTCCATTACAGTATCTGT”: the values for the binding signal in the experiment with BATF;JUNB, with BATF2 (bZIP);JUNB and with BATF3;JUNB were -0.141 kT, 0.667 kT and 0.378 kT, respectively.

For “GATAGTCTCATTTTCACCCCGTGAAATGACTTCATTGTTCCATTACAGTATCTGT”, the binding signal with BATF;JUNB was -0.183 kT; in the experiment with BATF2 (bZIP);JUNB, 0.172 kT; in the experiment with BATF3;JUNB, -0.643 kT.

For the sequence “GATAGTCTCATTTTCACCCCGTGAAATGAGTCTGTTGTTCCATTACAGTATCTGT”, the results for the binding signal in the experiment with BATF;JUNB, in the experiment with BATF2 (bZIP);JUNB and with BATF3;JUNB were 0.124 kT, 1.09 kT and 0.723 kT, respectively.

Turning to “GATAGTCTCATTTTCACCCCGTGAAATGAGTCACTTGTTCCATTACAGTATCTGT”, the binding signal in the experiment with BATF;JUNB was -0.822 kT; with BATF2 (bZIP);JUNB it was -0.342 kT; in the experiment with BATF3;JUNB, -1.03 kT.

With “GATAGTCTCATTTTCACCCCGTGAAAAGAGTCATTTGTTCCATTACAGTATCTGT”, the binding signal is -0.155 kT in the experiment with BATF;JUNB, 0.416 kT in the experiment with BATF2 (bZIP);JUNB and 0.137 kT with BATF3;JUNB.

As to “GATAGTCTCATTTTCACCCCGTGAAACAGAGTCATTGTTCCATTACAGTATCTGT”, the binding signal in the experiment with BATF;JUNB is -0.149 kT; with BATF2 (bZIP);JUNB, 0.309 kT; in the experiment with BATF3;JUNB, -0.0855 kT.

As for “GATAGTCTCATTTTCACCCCGTGAAATGACCCAATTGTTCCATTACAGTATCTGT”, the figures for the binding signal with BATF;JUNB, with BATF2 (bZIP);JUNB and with BATF3;JUNB were 0.427 kT, 0.768 kT and 0.601 kT, respectively.

With “GATAGTCTCATTTTCACCCCGTGAAATGACACACTTGTTCCATTACAGTATCTGT”, the binding signal with BATF;JUNB was -0.0204 kT; with BATF2 (bZIP);JUNB, 0.55 kT; in the experiment with BATF3;JUNB, 0.362 kT.

With “GATAGTCTCATTTTCACCCCGTGAAAAAGAGTCATTGTTCCATTACAGTATCTGT”, the binding signal with BATF;JUNB was -0.185 kT; with BATF2 (bZIP);JUNB it was 0.233 kT; in the experiment with BATF3;JUNB it was 0.0775 kT.

Consider “GATAGTCTCATTTTCACCCCGTGAAATGACTCCCTTGTTCCATTACAGTATCTGT”, for which the binding signal with BATF;JUNB is 0.214 kT; with BATF2 (bZIP);JUNB, 0.862 kT; in the experiment with BATF3;JUNB it was 0.785 kT.

As for “GATAGTCTCATTTTCACCCCGTGAAATGACTCGATTGTTCCATTACAGTATCTGT”, the binding signal is -0.328 kT in the experiment with BATF;JUNB, 0.519 kT in the experiment with BATF2 (bZIP);JUNB and 0.109 kT with BATF3;JUNB.

In the case of “GATAGTCTCATTTTCACCCCGTGAAATGTCTCATTTGTTCCATTACAGTATCTGT”, the binding signal with BATF;JUNB worked out at 0.287 kT; in the experiment with BATF2 (bZIP);JUNB it was 0.93 kT; in the experiment with BATF3;JUNB, 0.725 kT.

“GATAGTCTCATTTTCACCCCGTGAAATGAGCCACTTGTTCCATTACAGTATCTGT”: the binding signal with BATF;JUNB worked out at 0.573 kT; in the experiment with BATF2 (bZIP);JUNB, 1.34 kT; in the experiment with BATF3;JUNB it was 1.15 kT.

As for “GATAGTCTCATTTTCACCCCGTGAAAGTTAGTCATTGTTCCATTACAGTATCTGT”, the binding signal in the experiment with BATF;JUNB is -0.763 kT; with BATF2 (bZIP);JUNB, -0.0778 kT; with BATF3;JUNB, -0.656 kT.

As to “GATAGTCTCATTTTCACCCCGTGAAATGACTCCATTGTTCCATTACAGTATCTGT”, the binding signal is -0.151 kT with BATF;JUNB, 0.566 kT in the experiment with BATF2 (bZIP);JUNB and 0.168 kT in the experiment with BATF3;JUNB.

For the sequence “GATAGTCTCATTTTCACCCCGTGAAAATGCGTCATTGTTCCATTACAGTATCTGT”, the binding signal was -1.01 kT with BATF;JUNB, -0.552 kT with BATF2 (bZIP);JUNB and -1.11 kT with BATF3;JUNB.

Regarding “GATAGTCTCATTTTCACCCCGTGAAATGACTCCGTTGTTCCATTACAGTATCTGT”, the values for the binding signal with BATF;JUNB, with BATF2 (bZIP);JUNB and in the experiment with BATF3;JUNB were 0.0406 kT, 0.724 kT and 0.582 kT, respectively.

Turning to “GATAGTCTCATTTTCACCCCGTGAAATGACTCTCTTGTTCCATTACAGTATCTGT”, the binding signal in the experiment with BATF;JUNB was determined as 0.11 kT; with BATF2 (bZIP);JUNB it was 0.738 kT; with BATF3;JUNB, 0.694 kT.

“GATAGTCTCATTTTCACCCCGTGAAATGACACAATTGTTCCATTACAGTATCTGT”: the binding signal is 0.0803 kT with BATF;JUNB, 0.413 kT with BATF2 (bZIP);JUNB and -0.063 kT in the experiment with BATF3;JUNB.

With “GATAGTCTCATTTTCACCCCGTGAAATGAGACAGTTGTTCCATTACAGTATCTGT”, the binding signal with BATF;JUNB came out at 0.654 kT; with BATF2 (bZIP);JUNB it was 1.32 kT; in the experiment with BATF3;JUNB, 1.06 kT.

These data come from article PMC5869772, “Quantitative profiling of BATF family proteins/JUNB/IRF hetero-trimers using Spec-seq”.
